For some assays here: Results with a measured potency or affinity are listed apart.
Legend:
Parameters in all cases: scale not given: direction of the effect not stated beside the values
[1] = target: Protein translocase subunit SecA (Escherichia coli (strain K12)) (UniProt P10408); experiment: Assay to Identify E. coli SecA ATPase Inhibitors; format: functional; conditions: 30 µM
[2] = target: T1, Ubiquitin-activating enzyme e1, putative (Leishmania donovani (strain BPK282A1)) (UniProt E9BSI1); experiment: Leishmania donovani Ubiquitin Activating Enzyme (LdE1); format: functional; conditions: 30 µM
T1 sequence (whole entry): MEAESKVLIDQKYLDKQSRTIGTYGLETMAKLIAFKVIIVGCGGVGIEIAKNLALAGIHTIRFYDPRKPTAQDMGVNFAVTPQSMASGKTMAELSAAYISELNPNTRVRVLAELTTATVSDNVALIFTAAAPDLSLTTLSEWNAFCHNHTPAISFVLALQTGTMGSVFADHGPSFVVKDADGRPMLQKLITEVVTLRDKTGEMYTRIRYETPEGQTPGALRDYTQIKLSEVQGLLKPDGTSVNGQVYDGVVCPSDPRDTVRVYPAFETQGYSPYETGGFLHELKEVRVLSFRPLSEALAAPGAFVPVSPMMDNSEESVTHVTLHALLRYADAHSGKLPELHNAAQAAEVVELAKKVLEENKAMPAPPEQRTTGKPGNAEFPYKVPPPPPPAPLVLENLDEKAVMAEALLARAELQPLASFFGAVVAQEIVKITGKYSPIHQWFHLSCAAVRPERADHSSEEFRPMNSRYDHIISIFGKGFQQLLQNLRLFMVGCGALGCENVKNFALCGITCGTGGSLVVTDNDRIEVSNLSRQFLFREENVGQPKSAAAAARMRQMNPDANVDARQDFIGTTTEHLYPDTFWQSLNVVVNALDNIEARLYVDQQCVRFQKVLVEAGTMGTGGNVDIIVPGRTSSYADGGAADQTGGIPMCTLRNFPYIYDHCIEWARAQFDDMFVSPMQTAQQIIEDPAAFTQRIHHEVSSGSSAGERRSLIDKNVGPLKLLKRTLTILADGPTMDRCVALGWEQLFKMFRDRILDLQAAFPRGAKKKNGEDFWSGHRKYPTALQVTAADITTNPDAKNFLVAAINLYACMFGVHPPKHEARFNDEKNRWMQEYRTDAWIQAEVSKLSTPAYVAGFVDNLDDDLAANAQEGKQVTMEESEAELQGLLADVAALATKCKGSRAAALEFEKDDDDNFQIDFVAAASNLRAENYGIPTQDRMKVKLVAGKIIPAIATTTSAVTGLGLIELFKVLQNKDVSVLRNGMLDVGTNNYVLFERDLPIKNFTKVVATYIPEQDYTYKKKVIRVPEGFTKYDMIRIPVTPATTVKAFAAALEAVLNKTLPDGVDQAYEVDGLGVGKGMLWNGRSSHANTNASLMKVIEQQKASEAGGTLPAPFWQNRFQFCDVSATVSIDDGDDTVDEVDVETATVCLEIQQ

[3] = target: Sialic acid-binding Ig-like lectin 9 (Homo sapiens) (UniProt Q9Y336); experiment: Hs-Siglec9 ALPHAscreen SOP 20170721; conditions: 10 µM
Trypanosoma cruzi = experiment: Trypanosoma cruzi phosphomannomutase and mannose-1-phosphate guanylyltransferase assay; format: functional; conditions: 10 µM
[4] = target: T2, Arginase-2, mitochondrial (Homo sapiens) (UniProt P78540); experiment: in vitro enzyme assay to detect the production of urea directly proportional to the activity of Arginase II; format: functional; conditions: 33.3 µM; further: in the data most compounds retested in dose-response had high values
T2 sequence (whole entry): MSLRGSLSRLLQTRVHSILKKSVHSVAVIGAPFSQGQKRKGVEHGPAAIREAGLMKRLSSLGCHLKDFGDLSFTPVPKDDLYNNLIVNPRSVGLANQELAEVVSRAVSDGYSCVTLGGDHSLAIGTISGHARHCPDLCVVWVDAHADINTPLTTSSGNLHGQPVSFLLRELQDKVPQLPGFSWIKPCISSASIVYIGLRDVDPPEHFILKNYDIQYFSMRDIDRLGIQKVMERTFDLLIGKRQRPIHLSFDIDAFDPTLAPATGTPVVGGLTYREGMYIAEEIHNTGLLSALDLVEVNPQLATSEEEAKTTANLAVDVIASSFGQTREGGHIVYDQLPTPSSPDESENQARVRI

[5] = target: T3, Proteasome subunit beta (Trypanosoma cruzi) (UniProt O96673); experiment: Trypanosoma cruzi proteasome chymotrypsin-like activity (TcProtChymo) assay.; further: in the data most compounds retested in dose-response had high values; format: functional; conditions: 9.37 µM
T3 sequence (whole entry): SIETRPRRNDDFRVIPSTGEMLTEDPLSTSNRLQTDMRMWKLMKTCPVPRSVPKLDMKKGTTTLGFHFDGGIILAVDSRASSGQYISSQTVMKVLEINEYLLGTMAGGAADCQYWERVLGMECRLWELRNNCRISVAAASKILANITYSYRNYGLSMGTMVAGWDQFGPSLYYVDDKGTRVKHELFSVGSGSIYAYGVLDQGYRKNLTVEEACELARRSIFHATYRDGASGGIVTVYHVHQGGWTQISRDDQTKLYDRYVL

Homo sapiens = species on record: Homo sapiens; experiment: To identify inhibition of the IFN signalling (Jak-Stat) pathway via expression of an eGFP reporter gene under the control of an IFN-stimulated response element (ISRE) containing MxA promoter.; format: functional; conditions: 30 µM
[6] = target: T4, Tyrosyl-tRNA synthetase, putative (Trypanosoma cruzi (strain CL Brener)) (UniProt Q4DSP6); experiment: Trypanosoma cruzi tyrosyl tRNA synthetase (TcYRS) _High Tyrosine SOP; format: functional; conditions: 30 µM; further: in the data most compounds retested in dose-response had high values
T4 sequence (whole entry): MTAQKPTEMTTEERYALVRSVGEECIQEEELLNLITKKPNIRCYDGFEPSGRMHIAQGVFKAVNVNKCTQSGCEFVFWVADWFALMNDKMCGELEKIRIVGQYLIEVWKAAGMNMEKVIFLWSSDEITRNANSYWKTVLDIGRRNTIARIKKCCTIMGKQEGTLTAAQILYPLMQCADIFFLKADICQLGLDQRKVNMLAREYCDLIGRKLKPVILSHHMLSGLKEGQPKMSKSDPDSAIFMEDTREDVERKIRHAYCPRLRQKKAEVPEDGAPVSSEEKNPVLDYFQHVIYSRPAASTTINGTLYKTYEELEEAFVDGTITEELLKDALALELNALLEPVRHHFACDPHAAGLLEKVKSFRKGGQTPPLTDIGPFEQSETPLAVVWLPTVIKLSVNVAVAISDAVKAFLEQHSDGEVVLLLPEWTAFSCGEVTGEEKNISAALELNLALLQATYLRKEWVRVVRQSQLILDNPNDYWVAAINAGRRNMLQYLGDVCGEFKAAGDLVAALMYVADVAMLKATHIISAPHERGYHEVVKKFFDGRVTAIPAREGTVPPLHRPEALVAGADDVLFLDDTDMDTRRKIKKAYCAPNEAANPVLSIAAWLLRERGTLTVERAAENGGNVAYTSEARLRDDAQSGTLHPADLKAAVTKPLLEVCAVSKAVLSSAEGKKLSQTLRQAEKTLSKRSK

[7] = target: T4, Tyrosyl-tRNA synthetase, putative (Trypanosoma cruzi (strain CL Brener)); experiment: Trypanosoma cruzi tyrosyl tRNA synthetase (TcYRS) SOP; format: functional; conditions: 30 µM
[8] = target: Chromo domain-containing protein 1 (Saccharomyces cerevisiae (strain ATCC 204508 / S288c) (Baker's yeast)) (UniProt P32657); experiment: ScCHD-1 Enzyme Inhibition Assay; format: functional; conditions: 30 µM; further: in the data most compounds retested in dose-response had high values
Sequence of Chromo domain-containing protein 1 (Saccharomyces cerevisiae (strain ATCC 204508 / S288c) (Baker's yeast)) (P32657 whole entry, the tested form may be a part): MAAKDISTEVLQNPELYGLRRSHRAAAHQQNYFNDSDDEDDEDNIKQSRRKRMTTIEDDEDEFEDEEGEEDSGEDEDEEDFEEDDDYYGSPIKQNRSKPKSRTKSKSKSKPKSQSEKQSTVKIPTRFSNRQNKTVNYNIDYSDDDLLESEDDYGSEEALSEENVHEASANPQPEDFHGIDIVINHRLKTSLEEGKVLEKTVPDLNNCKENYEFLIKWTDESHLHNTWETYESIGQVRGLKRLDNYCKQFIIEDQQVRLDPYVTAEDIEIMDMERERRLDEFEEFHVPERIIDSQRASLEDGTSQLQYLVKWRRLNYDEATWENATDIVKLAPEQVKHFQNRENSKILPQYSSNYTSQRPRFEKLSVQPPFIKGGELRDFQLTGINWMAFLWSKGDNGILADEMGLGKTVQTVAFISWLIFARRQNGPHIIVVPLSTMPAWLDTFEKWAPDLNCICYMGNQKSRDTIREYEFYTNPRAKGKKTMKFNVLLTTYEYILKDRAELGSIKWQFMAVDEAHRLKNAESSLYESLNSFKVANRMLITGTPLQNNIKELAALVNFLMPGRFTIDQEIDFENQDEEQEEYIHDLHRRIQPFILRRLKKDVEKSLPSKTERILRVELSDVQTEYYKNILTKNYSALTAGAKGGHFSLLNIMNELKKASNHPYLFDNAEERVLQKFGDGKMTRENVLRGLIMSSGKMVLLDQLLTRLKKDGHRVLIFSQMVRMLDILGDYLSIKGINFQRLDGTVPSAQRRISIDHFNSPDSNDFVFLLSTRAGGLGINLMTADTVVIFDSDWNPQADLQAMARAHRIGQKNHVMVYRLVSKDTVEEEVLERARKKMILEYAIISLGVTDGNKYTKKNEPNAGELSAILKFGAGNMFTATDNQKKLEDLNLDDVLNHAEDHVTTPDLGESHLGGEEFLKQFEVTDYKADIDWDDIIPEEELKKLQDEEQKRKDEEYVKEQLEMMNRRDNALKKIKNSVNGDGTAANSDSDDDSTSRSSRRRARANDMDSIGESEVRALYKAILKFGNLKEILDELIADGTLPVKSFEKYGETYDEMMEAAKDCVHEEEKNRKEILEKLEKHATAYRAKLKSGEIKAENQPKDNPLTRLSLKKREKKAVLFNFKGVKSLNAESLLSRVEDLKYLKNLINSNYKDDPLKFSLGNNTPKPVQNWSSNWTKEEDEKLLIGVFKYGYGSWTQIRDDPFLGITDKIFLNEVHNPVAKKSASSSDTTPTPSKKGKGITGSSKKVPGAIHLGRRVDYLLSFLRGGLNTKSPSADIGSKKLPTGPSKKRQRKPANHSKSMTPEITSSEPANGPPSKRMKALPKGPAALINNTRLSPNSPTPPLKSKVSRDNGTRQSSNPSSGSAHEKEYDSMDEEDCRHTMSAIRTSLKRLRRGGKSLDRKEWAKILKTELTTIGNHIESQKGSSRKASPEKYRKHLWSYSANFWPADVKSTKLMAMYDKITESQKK

Sequence of Sialic acid-binding Ig-like lectin 9 (Homo sapiens) (Q9Y336 whole entry): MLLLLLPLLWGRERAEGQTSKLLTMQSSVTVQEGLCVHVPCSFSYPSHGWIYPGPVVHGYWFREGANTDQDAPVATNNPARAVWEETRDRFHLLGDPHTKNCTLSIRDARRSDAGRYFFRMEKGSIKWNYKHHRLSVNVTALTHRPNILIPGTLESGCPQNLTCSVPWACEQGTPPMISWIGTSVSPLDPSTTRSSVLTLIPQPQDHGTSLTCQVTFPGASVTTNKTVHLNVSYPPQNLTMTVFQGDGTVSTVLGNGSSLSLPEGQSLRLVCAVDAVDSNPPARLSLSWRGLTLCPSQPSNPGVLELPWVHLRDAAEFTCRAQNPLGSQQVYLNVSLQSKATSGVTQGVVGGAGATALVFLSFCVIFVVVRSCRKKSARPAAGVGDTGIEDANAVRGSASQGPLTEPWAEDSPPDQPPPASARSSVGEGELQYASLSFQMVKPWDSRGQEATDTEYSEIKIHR
Sequence of Protein translocase subunit SecA (Escherichia coli (strain K12)) (P10408 whole entry): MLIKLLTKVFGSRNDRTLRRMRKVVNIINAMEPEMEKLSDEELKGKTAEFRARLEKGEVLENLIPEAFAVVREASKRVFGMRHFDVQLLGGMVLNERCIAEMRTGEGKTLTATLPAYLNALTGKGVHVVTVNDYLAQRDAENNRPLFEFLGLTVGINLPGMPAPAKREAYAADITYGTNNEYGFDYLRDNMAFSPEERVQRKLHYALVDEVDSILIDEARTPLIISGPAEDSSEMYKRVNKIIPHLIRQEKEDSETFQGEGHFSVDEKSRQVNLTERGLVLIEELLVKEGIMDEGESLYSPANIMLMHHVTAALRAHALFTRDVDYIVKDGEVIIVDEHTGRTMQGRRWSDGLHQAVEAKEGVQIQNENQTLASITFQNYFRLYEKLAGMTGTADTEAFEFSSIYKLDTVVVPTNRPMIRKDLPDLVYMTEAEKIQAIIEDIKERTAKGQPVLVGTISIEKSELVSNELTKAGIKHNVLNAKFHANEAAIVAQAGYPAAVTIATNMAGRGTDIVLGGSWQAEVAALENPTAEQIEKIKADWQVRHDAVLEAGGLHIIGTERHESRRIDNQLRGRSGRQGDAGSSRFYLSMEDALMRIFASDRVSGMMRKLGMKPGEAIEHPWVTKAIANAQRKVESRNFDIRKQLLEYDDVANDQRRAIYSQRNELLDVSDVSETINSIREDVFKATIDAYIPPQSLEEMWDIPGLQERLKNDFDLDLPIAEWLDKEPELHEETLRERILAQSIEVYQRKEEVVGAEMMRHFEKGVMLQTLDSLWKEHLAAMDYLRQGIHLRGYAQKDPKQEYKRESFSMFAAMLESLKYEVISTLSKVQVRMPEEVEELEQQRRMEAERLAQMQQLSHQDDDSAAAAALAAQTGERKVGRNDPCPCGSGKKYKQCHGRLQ

Structure (SMILES)	Percent Effect [1] [%]	Percent Effect [2] [%]	Percent Effect [3] [%]	Percent Effect (Trypanosoma cruzi) [%]	Percent Effect [4] [%]	Percent Effect [5] [%]	Percent Effect (Homo sapiens) [%]	Percent Effect [6] [%]	Percent Effect [7] [%]	Percent Effect [8] [%]
CCNC(=O)[C@@H]1C[C@@H](NC(=O)Cc2ccncc2)CN1Cc1ccsc1	-12.1	2.7	3.71	-4.56	-0.35	11.6	-2.37	4.79	2.44	5.29
Cc1ccc(C(=O)N2C[C@H]3CCC[C@@]3(COCc3cccnc3)C2)s1	-4.31	6.49	-5.03	-4.38	1.22	15.4	3.36	5.79	5.13	5.28
Cc1noc(Cl)c1CCC(=O)N1CCc2sccc2C1	-5.38	18.7	4.18	0.201	-2.22	22.8	25.1	5.79	17.9	-10.9
Cc1nccn1-c1cccc(C2CCCN2S(=O)(=O)c2cn(C)cn2)n1 (stereo not given)	-6.36	1.33	-0.612	-3.94	-0.885	-0.493	22.4	0	-2.5	-23.4
COCC1CC2(CCN(Cc3cnn(C)c3)CC2)CN1C(C)C (stereo not given)	-5.94	6.49	-6.16	-2.82	-4.45	11.6	2.36	-2.63	2.56	-4
Cc1ncc(S(C)(=O)=O)c(C2CCCNC2)n1 (stereo not given)	-0.171	2.7	5.3	-2.81	1.75	8.39	18.1	6.92	12.2	111
CC(C)OCCN(C)C(C)c1cccc(S(N)(=O)=O)c1 (stereo not given)	-5.89	7.79	-5.22	-3.36	2.66	1.05	15.1	-1.96	-2.35	-1.17
CN(C(=O)CN1CCOC(Cn2cccn2)C1)c1nccs1 (stereo not given)	-7.38	18.2	0.761	4.29	-4.71	11.8	-5.33	3.92	21.2	-15
CN(Cc1ccco1)[C@@H]1CN(Cc2ccc(F)cc2)C[C@@H]2CCCO[C@@H]21	-5.51	9.09	-4.8	-5.16	-6.48	15.4	-5.78	3.68	12.8	-3.55
CCN(CC)C(=O)C(c1ccccc1)N1CCn2c(C)nnc2C1 (stereo not given)	-4.22	17.9	9.65	7.61	0.82	8.45	10.3	7.18	22.9	-4.71
CC(C)c1cc(N2CCC(N)CC2)n2nccc2n1	-7.82	5.41	8.57	11	-3.15	20.6	11.5	3.72	17.1	-1.59

Reference: ChEMBL document CHEMBL3988442, “University of Dundee, Small-Polar-MMV Screening Library” (2021)
